# According to the supplement of paper PMC6555819:
# Key:
# Assay in all cases: PBM binding z-score (relative to random genomic background probes); higher = stronger binding; sequences stand for … in GC…GCGATTGACAGCGTAGAATGAAGG
# [1] = test system: PPARg:RXRa DBDmut IVT, anti-RXR (DBD mutation: RXRa K156A/R161A, NR concentration 270 nM, RXRa partner concentration 90 nM)
# How it was run: (§1)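 Probes were double-stranded and carried 34-nt variable regions with direct-repeat seeds, single-nucleotide variants, half-site ablations and random human genomic background sequences, printed on custom Agilent 4×180K protein-binding microarrays. Arrays were incubated 1 h with ligand-free nuclear receptor dimers in PBS pH 7.4, 2% milk, 0.02% Triton X-100, 1 mM DTT, 0.2 mg/mL BSA and 0.4 mg/ml salmon testes DNA. Antibodies against each partner (one per run) detected binding, and scanned fluorescence was regression-normalized. Binding z-scores use the random background probes as reference.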
# [2] = test system: PPARg:RXRa IVT, anti-PPARg (NR concentration 270 nM, RXRa partner concentration 90 nM)
# How it was run: as §1
# [3] = test system: PPARg DBDmut:RXRa IVT, anti-PPARg (DBD mutation: PPARg1 K132A/R137A, NR concentration 270 nM, RXRa partner concentration 90 nM)
# How it was run: as §1
# [4] = test system: PPARg DBDmut IVT, anti-PPARg (DBD mutation: PPARg1 K132A/R137A, NR concentration 270 nM)
# How it was run: as §1
# [5] = test system: PPARg homodimer (NR concentration 180 nM)
# How it was run: as §1
# [6] = test system: PXR homodimer (NR concentration 270 nM)
# How it was run: as §1
# [7] = test system: RARa:RXR (NR concentration 270 nM, RXRa partner concentration 90 nM)
# How it was run: as §1
# [8] = test system: RARa homodimer (NR concentration 270 nM)
# How it was run: as §1
# [9] = test system: RARb:RXRa (NR concentration 270 nM, RXRa partner concentration 90 nM)
# How it was run: as §1
# [10] = test system: RARb homodimer (NR concentration 270 nM)
# How it was run: as §1
# [11] = test system: RARg:RXRa (NR concentration 270 nM, RXRa partner concentration 90 nM)
# How it was run: as §1
# [12] = test system: RARg homodimer (NR concentration 270 nM)
# How it was run: as §1
# [13] = test system: RXRa DBDmut IVT, anti-RXR (DBD mutation: RXRa K156A/R161A, NR concentration 90 nM)
# How it was run: as §1
# [14] = test system: RXRa homodimer (NR concentration 180 nM)
# How it was run: as §1
# [15] = test system: THRa:RXRa (NR concentration 90 nM, RXRa partner concentration 90 nM)
# How it was run: as §1
# [16] = test system: THRa homodimer (NR concentration 90 nM)
# How it was run: as §1
# [17] = test system: VDR:RXRa (NR concentration 270 nM, RXRa partner concentration 90 nM)
# How it was run: as §1
# [18] = test system: VDR homodimer (NR concentration 270 nM)
# How it was run: as §1
# [19] = test system: PXR:RXRa (NR concentration 270 nM, RXRa partner concentration 90 nM)
# How it was run: as §1
Sequence,PBM binding z-score [1],PBM binding z-score [2],PBM binding z-score [3],PBM binding z-score [4],PBM binding z-score [5],PBM binding z-score [6],PBM binding z-score [7],PBM binding z-score [8],PBM binding z-score [9],PBM binding z-score [10],PBM binding z-score [11],PBM binding z-score [12],PBM binding z-score [13],PBM binding z-score [14],PBM binding z-score [15],PBM binding z-score [16],PBM binding z-score [17],PBM binding z-score [18],PBM binding z-score [19]
ATCTCTAGGTTAAAGTTCAGTGAATCCCGAGGAT,4.45,5.47,1.98,1.29,2.11,1.85,3.99,1.65,3.28,2.94,3.52,3.27,1.18,4.46,2.3,0.775,2.76,3.12,–
CGTCCAAGGTCAGAGAGGTCACTGAATGCCGAGT,3.27,4.05,0.000167,0.0701,3.8,13.1,6.81,1.13,5.37,5.89,7.04,7.93,3.39,6.93,4.71,3.53,–,6.07,–
ACTCGGAGGGCAAAGGTCAGAGCTACGCCAGTGA,2.2,4.71,-0.0277,-0.839,5.97,0.191,–,0.823,4.93,4.39,7.23,5.86,1.7,–,3.36,-0.408,–,1.05,5.61
CGTCCGAGGTCAAAGGTCAGTGAAGAGATGACGG,4.36,6.35,2.87,3.81,5.95,3.02,8.81,4.96,5.93,5.1,8.9,8.05,4.57,10.3,4.89,2.7,–,4.73,–
CCGTACGGGTCAAGGTTATAGCACGGGTGGTACG,0.0598,2.11,-0.559,-1.41,1.37,0.0308,4.49,-0.0555,4.09,3.24,4.93,4.6,0.337,5.61,3.09,0.588,–,1.37,–
ATCGAAAGGTCGTGAGGTGACTATACAGAAAGGC,0.761,2.62,1.76,1.47,1.55,0.227,4.52,1.01,3.99,3.07,4.7,3.57,1.29,5.22,3.87,1.85,3.64,0.91,–
CCTACTGGGCCAAAAAGGCCATTGATGCCGATAA,2.77,2.4,0.199,-0.751,0.287,-0.211,-0.0899,-0.317,0.816,0.855,0.216,0.242,-0.537,-0.173,0.0885,-0.514,0.326,-0.0566,–
CCTACTGGGCCAAAGGTCTTTGATTCCAATGCTC,5.05,5.18,0.12,-0.165,0.366,-0.504,0.354,-0.497,0.448,0.557,0.154,0.0453,-0.198,0.321,0.0869,-0.594,–,-0.573,–
ATATGTAGGATATCGGGTCATTCAGTTTGCGCAT,3.29,4.09,1.47,1.41,1.07,4.53,2.53,1.03,1.66,2.18,1.75,1.44,1.12,2.23,3.15,2.18,–,2.6,–
ATATGTAGGTTACATCCGGGTCATTCTGGCTATG,7.39,7.49,2.61,2.66,1.91,0.712,3.04,0.96,2.21,2.67,3.21,1.93,1.51,3.1,3.63,2.37,3.69,2.5,–
CCTTACGGGCCACGAGGTTATAGCACGACGAGCG,0.97,1.16,-0.462,-1.1,0.126,-0.12,1.06,-0.0676,1.15,1.17,1.33,1.07,-0.516,1.28,1.25,0.458,0.504,0.543,–
ACTAGCAGGTCAAGGGTCACTCAAGATTAGTCCG,4.43,6.12,1.23,1.92,3.91,0.469,–,1.38,4.86,4.9,6.89,6.42,2.13,–,4.04,1.42,–,2.56,5.82
CTCGAAAGGTCGTCCTCAGGTGAGTATACCAAAC,0.175,1.77,0.216,-0.144,1.94,0.134,4.1,-0.0286,3.8,3,5.29,4.2,2.35,4.82,4.13,1.94,–,1.84,–
GGAACGAGGGCATTCGAGTTGATAGCATGGCGAT,2.91,2.18,-0.045,0.402,-0.267,1.45,0.423,-0.292,1.73,0.687,0.932,1.3,3.13,0.756,3.03,-0.775,3.76,2.78,–
CTCGAAAGGTCGGTTGAGGTCAGTATACGGATAA,-0.211,1.36,0.0267,0.122,3.1,2.85,4.9,1.04,4.13,4.41,4.95,4.93,1.63,4.02,5.26,3.23,6.09,3.44,–
CGCCCAAGGTCAGCAGGTCAGTGAAAGCGACGTG,2.94,3.56,0.803,-0.776,3.74,0.324,5.15,1.97,5.18,4.99,6.47,6.63,2.48,5.3,3.63,2.02,3.83,1.38,–
GGAACGGGGGCAAGTTGATAGCAGAGTTTGATGG,4.41,5.53,10.8,12.6,2.77,2.97,2.7,2.02,3.54,2.35,3.33,3.16,3.37,2.6,2.51,1.27,–,4.04,–
CGTCCAAGGTCATAGGAGTTCAGTGAAGACAGAT,3.09,4,1.39,0.8,5.14,10.9,5.59,2.08,5.31,4.79,6.25,6.57,4.22,6.23,4.71,2.7,–,5.97,–
CTCGAAAGGTCGTGCTCAGGTGAGTACACCAAAC,1.21,2.09,1.56,1.04,2.94,0.541,4.67,0.374,4.05,2.93,5.5,4.41,2.36,5.63,4.01,1.21,–,2.52,–
ATATGGAGGTTAGCTGGGGTCATTCAGACTAGGC,2.62,2.93,1.36,1.19,2.73,5.39,5.62,1.8,3.66,4.32,4.94,3.85,2.22,6.26,5.44,3.66,–,5.52,–
GATAAAGGGTCAGCTAGAGGCCAGAGTATGGAAA,2.27,2.89,0.542,-0.0188,3.27,-0.0592,4.78,1.02,5.21,4.46,7.34,6.77,1.54,5.05,3.06,-0.108,–,0.772,–
TGTCAGAGTTCAAAGGTAACGTAAGTATCCACAC,0.11,3.16,0.991,1.01,2.95,5.44,7.02,-0.164,4.47,3.41,5.95,5.28,4.83,7.51,3.53,-0.159,–,5.41,–
ATACGTAGGTTACATCCGGGTCATTCAGGCTATG,1.15,2.36,1.24,0.742,1.87,2.6,3.48,0.687,2.27,2.79,3.59,2.17,0.372,3.06,3.81,2.5,–,2.66,–
CGTCCAAGGTCAAGGGCAGTGAAAGAGACTCGAA,2.83,4,0.426,-0.438,1.82,0.609,3.82,1.15,5.64,4.22,5.8,6.3,3.02,5,3.87,2.22,–,1.92,–
CTTTACGGGTCAAGGTTATAGCACGGGTGGTACG,3.74,4.39,1.72,1.23,2.84,0.731,4.6,0.604,4.17,3.7,5.18,5.01,1.93,5.61,3.26,1.1,–,1.77,–
AGTCAAAGTTCTTCTAGGTAACGTAAGATATGCT,0.515,1.89,0.999,1.12,0.188,0.42,0.106,0.636,0.948,0.172,0.404,0.586,1.41,-0.133,1.71,0.292,–,0.746,–
CTCGAAAGGTCGTGCTTAGGTGAGTATACCAAAC,1,1.93,0.335,0.228,2.19,0.515,4.22,0.262,3.72,3.07,5.09,3.82,2.24,4.91,4.2,1.11,–,1.05,–
GCTCGGGGGACAAGGTCAGAGCTTTGTCCGTAGA,2.28,3.25,1.23,1.71,1.58,0.127,3.59,-0.41,3.92,3.12,4.71,4.55,1.43,3.63,3.48,1.91,–,1.47,–
GATACAAGGTCAGCTAGAGGCCAGAGTATGGAAA,2.56,3.25,0.75,0.155,3.37,0.19,4.64,1.06,5.05,3.93,6.83,6.32,2.06,4.28,3.44,1.18,–,1.09,–
AATACAGGGTCATTAGGCCAGAGTAGGTACGAAT,3.37,4.54,1.38,0.677,2.55,0.493,4.48,1.06,4.04,2.95,4.94,4.39,3.84,5.53,3.28,1.07,–,3.17,–
